# From PMC4336329 (PLoS ONE, 2015)
# Hit rate of the full screen: of about 310,000 compounds, about 14,000 (4.5%) showed an effect of 50% or more. Effects have a minus sign here. Shown is part of a subset that was picked to be rich in strong results.
# Molecular target: human ether-à-go-go-related gene (hERG) potassium channel (human, UniProt Q12809)
# Test: primary screen, population patch clamp on CHO cells stably expressing hERG; higher = less effect of the substance
# 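Also: peak tail current of the secondary pulse compared with the same well before compound.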
# human ether-à-go-go-related gene (hERG) potassium channel, sequence (Q12809 whole entry, looked up): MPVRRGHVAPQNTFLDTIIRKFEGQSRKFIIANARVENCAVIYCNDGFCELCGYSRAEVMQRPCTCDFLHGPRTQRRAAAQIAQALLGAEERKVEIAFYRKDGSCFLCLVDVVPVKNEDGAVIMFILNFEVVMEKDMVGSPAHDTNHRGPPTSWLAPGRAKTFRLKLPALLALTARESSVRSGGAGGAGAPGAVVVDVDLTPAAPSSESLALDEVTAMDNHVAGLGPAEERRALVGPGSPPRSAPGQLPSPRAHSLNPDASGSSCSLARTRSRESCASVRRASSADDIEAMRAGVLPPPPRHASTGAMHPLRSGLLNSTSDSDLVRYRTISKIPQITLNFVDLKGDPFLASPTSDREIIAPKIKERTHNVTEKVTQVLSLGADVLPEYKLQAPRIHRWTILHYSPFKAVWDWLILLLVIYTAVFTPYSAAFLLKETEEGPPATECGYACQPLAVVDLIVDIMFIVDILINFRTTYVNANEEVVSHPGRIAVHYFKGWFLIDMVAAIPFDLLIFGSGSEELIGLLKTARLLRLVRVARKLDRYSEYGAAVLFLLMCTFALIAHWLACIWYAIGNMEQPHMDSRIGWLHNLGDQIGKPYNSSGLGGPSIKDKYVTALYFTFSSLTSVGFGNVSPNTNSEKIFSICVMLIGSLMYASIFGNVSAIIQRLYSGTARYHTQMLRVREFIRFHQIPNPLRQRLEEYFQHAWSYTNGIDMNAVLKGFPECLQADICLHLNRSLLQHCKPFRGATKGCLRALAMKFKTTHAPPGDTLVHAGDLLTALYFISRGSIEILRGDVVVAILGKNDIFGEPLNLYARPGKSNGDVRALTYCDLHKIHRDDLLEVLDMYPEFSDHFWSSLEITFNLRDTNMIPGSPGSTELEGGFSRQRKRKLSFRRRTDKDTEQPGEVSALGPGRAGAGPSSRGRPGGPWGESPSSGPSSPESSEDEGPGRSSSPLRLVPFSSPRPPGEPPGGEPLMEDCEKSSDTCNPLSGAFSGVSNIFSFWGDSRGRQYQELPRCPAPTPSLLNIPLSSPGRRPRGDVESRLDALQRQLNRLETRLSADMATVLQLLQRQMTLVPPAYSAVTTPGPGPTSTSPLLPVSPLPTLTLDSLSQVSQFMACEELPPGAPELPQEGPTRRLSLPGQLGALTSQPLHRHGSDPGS
row,Compound,"hERG current change (%, negative = inhibition) at 10uM"
1,CCn1c(SCC(=O)Nc2ccccc2Cl)nnc1C1CC1,6.78%
2,COc1ccc(C(=O)N2CCN(c3ncccn3)CC2)cc1[N+](=O)[O-],-2.35%
3,N#Cc1ccccc1S(=O)(=O)N1CCN(C(=O)c2ccc(-n3cncn3)c([N+](=O)[O-])c2)CC1,-23.3%
4,c1ccc2c(CSCCc3ccncc3)cccc2c1,-17.6%
5,CCOc1ccccc1NC(=O)CN1CCC(NC(=O)c2ccccc2C)CC1,-59.4%
6,CCN(CC)CCCn1c(=S)[nH]c2cc(C(=O)OC)ccc2c1=O,-33%
7,C=CCNc1nc(NCCN2CCOCC2)nc(OC)n1,-4.89%
8,CC(C)=CCOc1ccc2c(C)c(CC(=O)N3C[C@H]4C[C@@H](C3)c3cccc(=O)n3C4)c(=O)oc2c1C,-57.3%
9,C/C=C(\C)CN1CCCC(CO)(Cc2ccccc2)C1 (centres unmarked),10.4%
10,NC(=O)c1nsc(C(=O)N(Cc2cccnc2)C(C(=O)NCc2ccc(F)cc2)c2ccc(F)cc2)c1N (centres unmarked),0.71%
11,CC(C)OCCCn1c(=O)c2ccccc2n2c(CCC(=O)O)nnc12,29.3%
12,CCOC(=O)C1CCCN(Cc2nc(N)nc(Nc3ccc(Cl)cc3)n2)C1 (centres unmarked),-79%
13,CCOc1cc(Br)ccc1S(=O)(=O)N1CCC(C(N)=O)CC1,-5.26%
14,Cc1cccc(COc2ccc(/C=N/NC(=O)c3nnn(-c4nonc4N)c3C)cc2)c1,15.3%
15,OCCC1CN(Cc2ccccc2-c2ccco2)CCN1Cc1ccccc1 (centres unmarked),-35.7%
16,O=C(Oc1cccc(-c2cnc3ccccc3n2)c1)c1ccco1,-5.02%
17,CCCCCn1c2c(c(=N)c3ccccc31)CCC2.I,-71.2%
18,CC(C)CCN1CCN(Cc2cccc(C(F)(F)F)c2)CC1CCO (centres unmarked),-55.1%
19,CCOc1ccc(S(=O)(=O)N2CCOCC2)cc1NC(=O)CN1C(=O)NC2(CCCC2)C1=O,5.87%
20,CCOC(=O)c1sc(NC(=O)CSc2nnc(Cc3ccccc3)o2)c(C(=O)OCC)c1C,9.46%
21,COc1ccc(N2C(=O)/C(=C\c3ccco3)N=C2SCC(=O)NC(C)C)cc1Cl,4.42%

row,Compound,"hERG current change (%, negative = inhibition) at 10uM"
1,CCOCCCNC(=O)c1cc(Sc2nnc(C)s2)nc2ccccc12,-2.23%
2,COc1cc(Br)c(C2C(C#N)=C(N)Oc3n[nH]c(-c4cccnc4)c32)cc1OC (centres unmarked),6.8%
3,CSc1nsc(SCC(=O)Nc2ccc(OC(C)=O)cc2)n1,4.1%
4,CCNC(=O)CSc1nc2cc([N+](=O)[O-])ccc2n1-c1cccc(C(F)(F)F)c1,-35.8%
5,OCCCn1c(CCNc2nc(-c3ccc(Cl)cc3)cs2)nc2cc(C(F)(F)F)ccc21,-0.705%
6,O=C(Cn1cc2c(n1)CCCCC2)N1CCCCC1,2.46%
7,CCN1CCN(C(=O)c2ccc(Cl)c(S(=O)(=O)N3CCOCC3)c2)CC1,-0.549%
8,CN(C)S(=O)(=O)c1cccc(C(=O)Nc2ccc3c(c2)CCC3)c1,-21.9%
9,Clc1ccc2nc(N3CCNCC3)nc(-c3ccccc3)c2c1,-59.1%
10,O=C(CN1CCN(Cc2ccccc2Cl)CC1)N/N=C/C=C\c1ccccc1[N+](=O)[O-],-76.2%
11,CCN(c1cccc(C)c1)S(=O)(=O)c1ccc2c(c1)NC(=O)CCS2,8.09%
12,O=C(NCc1ccccc1)C1=C[C@@H](c2coc3ccccc3c2=O)C[C@@H](OCCCCO)O1,-83.1%
13,CCCCCN(C(=O)CCC(=O)OCC(=O)c1cccc(OC)c1)c1c(N)n(CCCC)c(=O)[nH]c1=O,-64.6%
14,CCOc1ccc(S(=O)(=O)N2CCCCC2)cc1NC(=O)CN1C(=O)NC(C)(c2ccccc2)C1=O (centres unmarked),-35.5%
15,Cn1c(-c2ccc(F)cc2)cnc1NCc1ccc(F)cc1,-40.7%
16,COc1ccc(-c2nn(CCC(=O)O)cc2/C=C/C(=O)O)cc1[N+](=O)[O-],5.53%
17,O=C(COC(=O)C1CC1)Nc1nc(-c2ccc(F)c(F)c2)cs1,4.93%
18,COc1ccc(CN(CC(=O)NCc2ccc3c(c2)OCO3)C(=O)c2csnn2)cc1,-39.8%
19,CCOC(=O)c1sc2nc(SCC(=O)N(CC)CC)n(CCCN3CCCC3=O)c(=O)c2c1C,-32.4%
20,CN(C)CCCN(C(=O)c1cccs1)c1nc(-c2ccccc2)cs1,-72.8%
21,Br.CCCn1c(=N)n(CC(=O)c2ccc([N+](=O)[O-])cc2)c2ccccc21,-78.5%

row,Compound,"hERG current change (%, negative = inhibition) at 10uM"
1,CCN1CCCC1CNC(=O)C(=O)Nc1cccc(OC)c1 (centres unmarked),-1.67%
2,Cc1ccc(S(=O)(=O)N(CC(=O)N2CCC(C)CC2)c2ccccc2)cc1,-26.4%
3,CC(Cc1cccs1)NC(=S)Nc1ccc(Cl)cc1 (centres unmarked),14.6%
4,Cc1ccc2nc(-c3ccc(NC(=O)CCS(=O)(=O)c4ccccc4)cc3)sc2c1,2.03%
5,COc1ccc(-n2nc(C(=O)NCC(=O)NCCCN3CC(C)CC(C)C3)c3ccccc3c2=O)cc1 (centres unmarked),-37.2%
6,OC(COC(c1ccccc1)c1ccccc1)CN1CCCCC1 (centres unmarked),-62.9%
7,COc1ccccc1C(=O)NNC1=C(C(=O)C(F)(F)F)CCC1,-2.03%
8,CCOC(=O)N1CCN(S(=O)(=O)c2c[nH]c(C(=O)OC)c2)CC1,12%
9,Br.CC1(C(=O)CSc2ncn[nH]2)CCC(=O)O1 (centres unmarked),2.21%
10,Cc1cc(NC(=O)CN2CCCCC2)n(-c2ccccc2)n1,6.65%
11,O=S(=O)([O-])CCC[N+]1(CC#Cc2ccccc2)CCCCC1,33.8%
12,Cn1c(N)c(C(=O)COC(=O)CCCOc2ccc(Cl)cc2Cl)c(=O)n(C)c1=O,-12.2%
13,CC(C)CN(CC(C)C)C(=O)CN1C(=O)NC2(CCc3ccccc3C2)C1=O (centres unmarked),-8.61%
14,CC(=O)Nc1cccc(NC(=O)CSc2nc(=O)n(CCCN3CCOCC3)c3c2CCC3)c1,0.499%
15,O=c1[nH]c2ccc(Cl)cc2c(-c2ccccc2)c1CN1CCOCC1,-14.7%
16,Cc1ncoc1C(=O)Nc1cccc(Cl)c1,-7.91%
17,O=C(Nc1nnc(SCC(=O)N2CCCCC2)s1)c1cccs1,4.86%
18,CC(=O)NCCC(=O)Nc1cc(S(=O)(=O)N2CCCCC2)ccc1N1CCN(C)CC1,-9.13%
19,O=C(NC(=S)Nc1ccc(-c2ccc(CO)o2)cc1)c1cccs1,21%
20,COc1ccc(C2CC(c3ccc(Cl)cc3)=NN2C(C)=O)cc1 (centres unmarked),-23.5%
